From PubChem BioAssay AID1254 (The Scripps Research Institute Molecular Screening Center, 2008) come the findings set out here.

The term inhibition denotes the change of the read-out against control, counted positive when it falls.

About 250 (21%) of roughly 1,200 compounds were called active. Rule as the data show it: active = inhibition above about 20%; inactive = the rest. These entries were drawn from the full list.

Neuropeptide Y receptor type 1 (Homo sapiens), sequence (P25929 whole entry, looked up): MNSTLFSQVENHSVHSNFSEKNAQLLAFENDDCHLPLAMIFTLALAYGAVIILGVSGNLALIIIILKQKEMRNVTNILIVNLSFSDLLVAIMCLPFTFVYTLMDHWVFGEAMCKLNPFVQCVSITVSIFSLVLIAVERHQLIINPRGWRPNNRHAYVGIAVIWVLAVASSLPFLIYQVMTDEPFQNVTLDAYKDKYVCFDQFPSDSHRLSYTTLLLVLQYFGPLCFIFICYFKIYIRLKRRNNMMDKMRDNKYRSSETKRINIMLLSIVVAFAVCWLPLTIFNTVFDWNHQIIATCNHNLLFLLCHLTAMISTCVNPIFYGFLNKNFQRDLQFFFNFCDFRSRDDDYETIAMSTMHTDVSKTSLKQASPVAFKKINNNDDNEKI

This assay concerns the target Neuropeptide Y receptor type 1 (Homo sapiens) (UniProt P25929). In words: blockers of human NPY-Y1 signalling – HEK293-CNG cells, membrane potential fluorescence, triplicate, confirmation (AID 1254).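 Also: 0% = vehicle with agonist plus stimulus and 100% = stimulus alone without agonist.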 The settings on record: cAMP, at 3.6 µM, hits give high values, NPY challenge against isoproterenol-raised cAMP.
With `COc1ccc(-c2[nH]nc(-c3ccccc3)c2-c2nc3ccccc3[nH]2)cc1`, the inhibition is 13.6% (inactive).
Turning to `CCOC(=O)CSc1nc2c(sc(=S)n2CCc2ccccc2)c(=O)n1Cc1ccco1`, the inhibition was 18.3% (inactive).
As for `O=C(/C=C/c1ccco1)Nc1cccc(-c2nc3ccccc3[nH]2)c1`, the inhibition is 2.58% (inactive).
Consider `c1ccc(-c2ccccc2OCCN2CCCCC2)cc1`, for which the inhibition was 4.72% (inactive).
With `CCOC(=O)N1CCN(S(=O)(=O)c2ccc(C(=O)Nc3ccc(F)cc3F)cc2)CC1`, the inhibition is 2.56% (inactive).
With `O=C(NCCCN1CCOCC1)c1cnn2c(-c3ccccc3)cc(-c3ccccc3)nc12` the figure was 25% (active); with `O=C(CSc1nc2cc3c(cc2c(=O)n1CCC1=CCCCC1)OCO3)NCc1ccco1`, 4.77% (inactive); with `CCc1ccc(CNC(=O)C2CCCN(c3nc4ccccc4o3)C2)cc1` (stereo unspecified), 13.2% (inactive).
Regarding `O=C(Cc1cccs1)N(CC1CCCO1)C1(C(=O)NC2CCCCC2)CCCCC1` (stereo unspecified), the inhibition was 9.42% (inactive).
The result for `CCCOc1ccc2c3c(c(=O)oc2c1OCCC)CCC3` reads 5.13% (inactive); that for `Cc1ccc2nc(-c3ccccn3)cc(C(=O)Nc3ccc4c(c3)OCO4)c2c1`, 27% (active).
The result for `COC(=O)c1ccc(C(NC(=O)OCc2ccccc2)/C(C)=C/[C@@H](C)C(=O)NCc2ccc(OC)c(OC)c2)cc1` (stereo partly specified) reads 15.9% (inactive); that for `c1ccc2c(NC3C4CC5CC(C4)CC3C5)nc(N3CCOCC3)nc2c1` (stereo unspecified), 25.2% (active); that for `CCS(=O)(=O)n1nc(-c2ccccc2)nc1SCc1ccccc1`, 13.5% (inactive).
With `Oc1ccc(-c2[nH]ncc2-c2nc3ccccc3s2)c(O)c1` the figure was 53% (active).
Turning to `CCC(=O)c1c[nH]c(C(=O)NCC2CCCO2)c1` (stereo unspecified), the inhibition was 0.28% (inactive).
For the compound `O=C1c2cccnc2C(Nc2ccc(S(=O)(=O)N3CCCCCC3)cc2)N1Cc1ccccc1` (stereo unspecified), the inhibition was 0.2% (inactive).
For `COc1ccccc1N1CCN(C(=O)CN(Cc2ccc(Cl)cc2)S(C)(=O)=O)CC1`, the inhibition is 11.6% (inactive).
Consider `COc1cccc(CNCCc2c[nH]c3ccccc23)c1OCc1ccccc1F`, for which the inhibition is 9.73% (inactive).
Take `CC1CN(CCCOc2ccccc2-c2ccccc2)CC(C)O1` (stereo unspecified): the inhibition was 2.5% (inactive).
For `COc1ccc(C2Nc3ccccc3C(=O)N2Cc2ccccc2)cc1Cn1nnc2ccccc21` (stereo unspecified), the inhibition is 11.8% (inactive).
Regarding `COc1ccc(CCN(C(=O)COc2ccccc2)c2nc(-c3ccccc3)cs2)cc1OC`, the inhibition was 13.1% (inactive).
For the compound `CC(Oc1ccc2ccccc2c1)C(=O)NNC(=S)NC(=O)c1ccco1` (stereo unspecified), the inhibition was 10.5% (inactive).
With `CS(=O)(=O)N1CCCC(C(=O)N2CCOCC2)C1` (stereo unspecified), the inhibition is -0.5% (inactive).
Consider `CC(C)(C)NCc1cc(Br)ccc1OC1CCCC1`, for which the inhibition was 21.6% (active).
As to `COc1ccccc1C1C2=C(COC2=O)Nc2cc3c(cc21)OCO3` (stereo unspecified), the inhibition is 2.86% (inactive).
